Over roughly 25,000 sequences, “ln(normalized median fluorescence intensity)” has its median near 6.7; the highest 2% begin near 10. The sample as a whole holds a higher share of the highest values than the screen did.

Consider 58 sequences from the supplement of paper PMC11417369.

In the assay the test system is PfHDP1 homeodomain (GST-tagged). The experiment in a line: gcPBM binding intensity (ln(normalized median fluorescence intensity)); higher = stronger DNA binding. A digest of the protocol: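 Binding of GST-tagged P. falciparum DNA-binding domains, expressed in E. coli and used at about 25 μg on average, was carried out for 1 h in 1× PBS containing 1% milk, 0.2 mg/ml BSA, 0.5% salmon testes DNA and 0.03% Triton X-100. The target was an Agilent 4 × 180k array of primer-extended double-stranded 36-bp intergenic genomic probes plus negative controls, read with Alexa488 anti-GST antibody at 488 nm. Binding intensity is the highest Masliner-normalised natural-log median intensity across replicate spots of either probe orientation.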
In the case of “AAAAAAAAAAAACACACACACACACCCATATATAAA [CACACA_site1170]”, the “gcPBM binding intensity (ln)” value was determined as 6.79.

Take “ATATATATATATGTACACATATATGTGTTTGTTTTT [GTGCAC_negctrl_site5]”: the “gcPBM binding intensity (ln)” value was determined as 8.99.

Regarding “CGTATGCACAAATTATGTACTTATATATATATATAT [XGTACX_site2348]”, the “gcPBM binding intensity (ln)” value amounted to 10.9.

As for “AATATAAGCAAATACACACACACATATAAATATGTA [CACACA_site7741]”, the “gcPBM binding intensity (ln)” value came out at 7.03.

Turning to “TTTCATTTGTCGTTATGTACTTATTAAATATTATTA [XGTACX_site7709]”, the “gcPBM binding intensity (ln)” value amounted to 6.92.

As for “AATTATAAATCTTGCACACAAAAAAAATAATAAAAA [CACACA_site2434]”, the “gcPBM binding intensity (ln)” value came to 8.67.

As to “TATTTTATCATTTGCACACGCACACCCACATAAAAA [CACACA_site354]”, the “gcPBM binding intensity (ln)” value was 10.5.

As to “TATAATATTCCTTTTTAACACACATATGAACAAATA [CACACA_site7932]”, the “gcPBM binding intensity (ln)” value came to 6.77.

On to “CACCCGCACGTATTTGCACACATTGCCACGTAATTA [CACACA_site5786]”, for which the “gcPBM binding intensity (ln)” value is 10.7.

As for “TTTTTTTTGGTATAATGTACATTTTCACTTATGTAT [XGTACX_site3259]”, the “gcPBM binding intensity (ln)” value amounted to 6.97.

With “CATATATATCGTAATGCACACATGTAATTTCATAAT [CACACA_site811]”, the “gcPBM binding intensity (ln)” value was found to be 10.7.

Take “TATACGAAATTGTGCACACATATATTTATGTATGTA [CACACA_site1509]”: the “gcPBM binding intensity (ln)” value stood at 11.

For “AATATTTATTTTTTTGCACACATATTTTACATTTTA [CACACA_site3182]”, the “gcPBM binding intensity (ln)” value came out at 10.3.

In the case of “TATATATATATGTGCACACCAATTGTATGTAATATA [CACACA_site3889]”, the “gcPBM binding intensity (ln)” value amounted to 10.6.

Consider “TTAGGAAGCTCACAAAATAAAGTGAAAAGAAGAAAA [XGTACX_negctrl_site572]”, for which the “gcPBM binding intensity (ln)” value stood at 6.45.

On to “TATATCTCATAGTATACACACACACCCACCCACATA [CACACA_site8513]”, for which the “gcPBM binding intensity (ln)” value was 7.7.

For “ATCTAAATTTTTCCATGTACATATACTTTTATGCAT [XGTACX_site2683]”, the “gcPBM binding intensity (ln)” value was found to be 7.08.

Consider “TTTATATTTTTTTTTGCACACTTTAAAAAAATATAT [CACACA_site1146]”, for which the “gcPBM binding intensity (ln)” value is 9.29.

Regarding “TTTCTATATGGATTTGCACACATAAAAATGCTTATA [CACACA_site8751]”, the “gcPBM binding intensity (ln)” value turned out to be 10.2.

In the case of “TTTGTTATTTTTTATTGTACTTTTTTTCTTTCATAA [XGTACX_site4302]”, the “gcPBM binding intensity (ln)” value turned out to be 7.03.

As to “CATCAATGCTAATTATGTACTTACATAAATAACCCT [XGTACX_site968]”, the “gcPBM binding intensity (ln)” value stood at 6.52.

Regarding “AGTAATAGTTTGTGCACACTCAAGTATATCATATAT [CACACA_site4034]”, the “gcPBM binding intensity (ln)” value worked out at 11.2.

Take “TTTATATTTTAAAAAATAATATTATGTATTTTTAAA [TGCATGCA_negctrl_site507]”: the “gcPBM binding intensity (ln)” value was 6.01.

With “ACATGTCAAACATTTGCACACAAAAAAATAAAAATT [CACACA_site691]”, the “gcPBM binding intensity (ln)” value worked out at 10.2.

With “TTTTATTTTTAAAATTGTACATTATTATTGTTATTT [XGTACX_site1439]”, the “gcPBM binding intensity (ln)” value was found to be 6.3.

For the sequence “TACAAAATAAAAATAATTCTTTCAAAAAATAATAAA [XGTACX_negctrl_site368]”, the “gcPBM binding intensity (ln)” value amounted to 5.86.

Consider “TATAAAAATGTGTATGTACACACTTTATTTTTAATA [CACACA_site2532]”, for which the “gcPBM binding intensity (ln)” value is 6.38.

For the sequence “GCACAAATATATATATATATATATATATATATATAT [GTGCAC_negctrl_site661]”, the “gcPBM binding intensity (ln)” value came out at 9.39.

For “ATATATATATATAGTGCACACATATAAAATATATAT [CACACA_site8884]”, the “gcPBM binding intensity (ln)” value was 10.3.

Turning to TATAAATGTATACAAGTGCATATTATTCACACATAA, the “gcPBM binding intensity (ln)” value stood at 8.59.

Turning to ATATATATATATATAGTGCATAAAATAAGTTTCTAA, the “gcPBM binding intensity (ln)” value is 9.54.

With “TATATTCATAATATTACACACGTTCATTTATTTTAA [CACACA_site2031]”, the “gcPBM binding intensity (ln)” value stood at 6.67.

With “TATATATATTTCCAGTGTACTTATTTTTTAATCAAT [XGTACX_site8220]”, the “gcPBM binding intensity (ln)” value amounted to 6.7.

For “TCATACATTTTCCTTGCACACATTTATAATTAATGG [CACACA_site4511]”, the “gcPBM binding intensity (ln)” value was 8.55.

For “TATTTCTTTTGGTTGGTGCATAAAATAATACAATAT [GTGCAC_site9916]”, the “gcPBM binding intensity (ln)” value amounted to 10.5.

For the sequence “TAACTTCAAAAATCTTGTACATAAATATATAAAACA [XGTACX_site8574]”, the “gcPBM binding intensity (ln)” value is 6.29.

As to “ATAATAAAATAAATCACACATAATATAATGTAATAT [CACACA_site6144]”, the “gcPBM binding intensity (ln)” value worked out at 6.49.

For “AATATAAATATTAAAACACACATAAAAAGATTATTA [CACACA_site1764]”, the “gcPBM binding intensity (ln)” value was 6.29.

For TAAATATATATATAAGTGCATTATATATATATATAA, the “gcPBM binding intensity (ln)” value came to 9.53.

Turning to “AACACATACATATATGCACACATTTTATTCCATTAT [CACACA_site2834]”, the “gcPBM binding intensity (ln)” value amounted to 10.1.

Take “CCATAAAAAGGATACACACACACACCGACATATATA [CACACA_site4653]”: the “gcPBM binding intensity (ln)” value was 6.89.

On to TAATATTTTAATTGTGTGCACATTAATATTATAAAA, for which the “gcPBM binding intensity (ln)” value amounted to 10.3.

As to “ATATATATATTTATATTTATATGTAAATATCAACGT [TGCATGCA_negctrl_site32]”, the “gcPBM binding intensity (ln)” value turned out to be 8.19.

Take GCGTGTGTACAATGAGTGCATATCTAAAGGGAAGAT: the “gcPBM binding intensity (ln)” value came to 9.43.

Consider “AATATCATCAAACGCACACATACATAAATATATTAT [CACACA_site2174]”, for which the “gcPBM binding intensity (ln)” value was determined as 7.74.

On to “TATATCAAAATACATACACACATTTGTATTTACATT [CACACA_site5485]”, for which the “gcPBM binding intensity (ln)” value was 6.58.

On to “TCGTGTGAAAATATTACACACATTTACTATAGTATC [CACACA_site7590]”, for which the “gcPBM binding intensity (ln)” value was found to be 6.65.

Regarding “TGGAGGATAGTTCACAGTACCCAGTAACTCTACGGA [XGTACX_site4930]”, the “gcPBM binding intensity (ln)” value was determined as 6.22.

Take “TAAATACATAAAAATTGTACACATTGTTTTCTCTTT [XGTACX_site6435]”: the “gcPBM binding intensity (ln)” value turned out to be 6.49.

As to ATTTATTTCTTGTTAGTGCACTTTCTTTGGTAAAAT, the “gcPBM binding intensity (ln)” value came to 10.9.

“TTCAAAACTTAAAATCGTACAAGACAATTATTATAT [XGTACX_site6626]”: the “gcPBM binding intensity (ln)” value is 6.32.

For the sequence “ATTAAAAAAATATAAACACACAAAAAAAAAATATAC [CACACA_site1100]”, the “gcPBM binding intensity (ln)” value stood at 7.06.

For “CATATATATTTGTTCACACACACACTAATAAAAAAA [CACACA_site8787]”, the “gcPBM binding intensity (ln)” value was 6.85.

Take “TAATGTAAAATTTAGAGTACATAAAAAATTGGATGA [XGTACX_site7225]”: the “gcPBM binding intensity (ln)” value is 6.68.

As for “TGGAGGTCAGTTCACAGTACCCAGGAAATCTACGGA [XGTACX_site1995]”, the “gcPBM binding intensity (ln)” value is 5.93.

In the case of “ATGTGATAGAAGTACACACACATATGTATTTATAAT [CACACA_site5075]”, the “gcPBM binding intensity (ln)” value turned out to be 6.7.

In the case of “TAATGATAAATACATACACACAAAAAATGATATATA [CACACA_site7258]”, the “gcPBM binding intensity (ln)” value was found to be 6.48.

Turning to “TTTTTTTTTATTATCATGCACACATTTTTTTTTTTT [CACACA_site2254]”, the “gcPBM binding intensity (ln)” value came out at 9.1.
